# Only some compounds are listed: those with a hit (about 11% of all), similar ones and a draw of the others.
# VACV Venus inh: qHTS for Stage-Specific Inhibitors of Vaccinia Orthopoxvirus: Venus Reporter Primary qHTS; AID 720580, 2013; 330,000 compounds, 0.46% hits; Vaccinia virus Venus reporter expression, fluorescence; Potency, µM (titrated, usually from 36.5 µM), for inactives: at the top dose activity change, negative = inhibition, actives largely listed as inhibitors; calls by dose curve; tested in A549 cells; also: % is scaled to controls: 0 for no effect and ±100 for the full control effect; nearly all actives have a fitted effect of over 30% in size
# Pf growth 96h: Primary qHTS for delayed death inhibitors of the malarial parasite plastid, 96 hour incubation; Potency, µM (top dose mostly 28.7 µM), inactives show at the top dose activity change, negative = inhibition, usual class: inhibitors; P. falciparum luciferase reporter growth, 96 h; 320,000 compounds, 6.9% hits; also: % is scaled to controls: 0 for no effect and ±100 for the full control effect
#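 Parasite growth measured via integrated firefly luciferase reporter in P. falciparum. Infected erythrocytes at 2% hematocrit, 0.05% parasitemia final were treated 96 hours at 37 C under 5% CO2, and luminescence was read.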
# HCV inhibitor: qHTS Assay for Inhibitors of Hepatitis C Virus (HCV) | Huh7.5.1 HCVcc-Cre infection, luciferase reporter, 44 h | Potency, µM (highest dose often 41.8 µM), for inactives: at the top dose activity change, negative = inhibition, hits mostly inhibitors | 340,000 compounds, 3.4% hits | AID 651820, 2012; also: % is scaled to controls: 0 for no effect and ±100 for the full control effect
#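 Infectious HCV cell culture screen: compound-treated cells (1,000/well, pre-plated 4 h) are infected with HCVcc-Cre at roughly 0.5 moi and grown 44 h. Infection is quantified by luciferase signal after 15 min substrate incubation at room temperature.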
# Vaccinia mCherry: qHTS for Stage-Specific Inhibitors of Vaccinia Orthopoxvirus: mCherry Reporter Primary qHTS. Vaccinia virus mCherry reporter infection, fluorescence. Potency, µM (highest dose often 36.5 µM), without a hit: top-dose activity change, negative = inhibition, hits mostly inhibitors. 310,000 compounds, 0.63% hits. AID 720579, 2013; calls by dose curve; tested in A549 cells; also: % is scaled to controls: 0 for no effect and ±100 for the full control effect; nearly all actives have a fitted effect of over 35% in size
# Pf growth 48h: Primary qHTS for delayed death inhibitors of the malarial parasite plastid, 48 hour incubation. P. falciparum luciferase growth in erythrocytes, 48 h. Potency, µM (series often up to 28.7 µM), without a hit: at the highest dose activity change, negative = inhibition, usual class: inhibitors. 310,000 compounds, 5.9% hits. AID 504832, 2011; also: % is scaled to controls: 0 for no effect and ±100 for the full control effect
#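 Cell-based growth assay: transgenic P. falciparum expressing firefly luciferase, cultured in red cells within RPMI 1640 containing 0.5% w/v Albumax, 24 mM bicarbonate and gentamycin. A drop in luciferase activity indicates inhibition.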
# NS1 function inh: qHTS Assay for Inhibitors of Influenza NS1 Protein Function; Potency, µM (doses to about 46.1 µM), inactives show top-dose activity, positive = more growth; 270,000 compounds, 0.4% hits; calls by dose curve; also: actives are rising curves; nearly all actives have a fitted effect of over 50% in size
#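 S. cerevisiae expressing influenza A NS1, grown in glucose, washed, then diluted 1:100 into pH 6.0 -URA galactose medium with 23 nl compound. Growth recovery read as OD600; NS1-free strain serves as control.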
# Numbers without * were called inactive; i = inactive; u = inconclusive; x = not tested or not shown. Unless noted, calls follow the shape of the dose curve; as a rule, active = well fitted inhibition curve with a large enough effect; inconclusive = small, poorly fitted or top-dose-only effect, or another doubt; inactive = no such curve, though single readings can be large or run the other way. Potency is read from the fitted curve at half-maximal effect.
SMILES,VACV Venus inh,Pf growth 96h,HCV inhibitor,Vaccinia mCherry,Pf growth 48h,NS1 function inh
COc1ccc2c(C=O)c[nH]c2c1,-3%,8.3µM*,6%,1%,3%,0%
CCOC(=O)C(C(=O)NCC1CCCO1)C1CCCCC1 (stereo not drawn),-6%,u,u,x,-1%,4%
Cc1cccc(C)c1NC(=O)CCCSc1nnc(-c2ccc(Cl)cc2)n1-c1ccccc1,u,u,u,13µM*,-4%,-39%
CCOc1ccc(/C=N/NC(=O)C(OC)c2ccccc2)cc1 (stereo not drawn),-6%,9.3µM*,11%,-10%,u,x
CC(C)(C)OC(=O)CC1(C#N)c2ccccc2C(Br)=CN1C(=O)c1ccccc1 (stereo not drawn),-19%,12µM*,u,u,12µM*,x
CC(C)CC(=O)NC(=S)Nc1ccc(NC(=O)c2cccs2)cc1,x,5.2µM*,u,x,x,-6%
Cn1nc(C(F)(F)F)c(C(=O)Nc2ccc(F)cc2F)c1Oc1cccc(Cl)c1,x,u,u,x,-41%,-1%
CC1CCN(c2c(NCC3CCC(C(=O)NCc4ccc(F)cc4)CC3)c(=O)c2=O)CC1 (stereo not drawn),x,u,-3%,x,u,-4%
CN(CC(=O)NCc1ccccn1)S(=O)(=O)c1ccccc1,-11%,11%,5%,-23%,1%,1%
Cc1c(C(=O)NCCC2=CCCCC2)oc2ccc(S(=O)(=O)N3CCOCC3)cc12,x,34%,10µM*,x,12µM*,-10%
CCN(CC)C(=O)CSC(Nc1ccc(F)cc1)=C(C#N)C#N,40%,0%,0%,i,3%,6%
Cc1cc(S(=O)(=O)NCc2ccco2)c(C)s1,-7%,7.4µM*,26%,-23%,5%,5%
CC1CCN(C(=O)Cn2nnc(-c3ccccc3)n2)CC1,x,u,17%,x,21%,-15%
O=C(N/N=C/c1ccc([N+](=O)[O-])o1)c1cc(-c2cccc(Br)c2)nc2ccccc12,-30%,0.83µM*,10µM*,-18%,u,12%
Cc1ccc2nc3sc(C(=O)Nc4ccc(N5CCOCC5)cc4)c(N)c3cc2c1,x,u,-24%,x,u,2%
CC1CC(C)CN(S(=O)(=O)c2ccc3c(c2)oc(=O)n3CC(=O)N2CCOCC2)C1 (stereo not drawn),-3%,u,12%,6%,x,-14%
C=CCn1c2ccccc2c2nnc(SCC(=O)OCN3C(=O)c4ccccc4C3=O)nc21,-29%,-22%,-4%,x,6%,3%
CC(=O)N1CCC(CCCC2CCN(C(C)=O)CC2)CC1,-2%,u,4%,-27%,u,x
Cc1ccc(N2CCN(C(=O)c3ccc4c(Cl)c5c(nc4c3)CCCC5)CC2)c(C)c1,-27%,x,x,u,x,x
COC(=O)c1ccc(C(C(=O)NC2CCCCC2)N(Cc2ccc(F)cc2)C(=O)Cc2cccs2)cc1 (stereo not drawn),-15%,u,-2%,i,12µM*,11%
NS(=O)(=O)c1ccc(NC(=S)N2CCN(Cc3ccc4c(c3)OCO4)CC2)cc1,x,33%,u,x,-10%,6%
COc1ccc(NC(=O)Nc2cccc([N+](=O)[O-])c2)cc1Cl,u,26%,u,u,6.6µM*,-3%
COc1cccc(NC(=O)CSc2nc3ccccc3cc2Cc2ccccc2)c1,16%,7.4µM*,-11%,10%,3.3µM*,12%
COC(=O)c1sc2ccccc2c1NC(=O)c1ccc(S(=O)(=O)N2CCCCC2C)cc1 (stereo not drawn),-12%,13µM*,-24%,i,15µM*,11%
COC(=O)c1ccc(OC)c(Cn2c(=O)n(-c3ccc(C)cc3)c(=O)c3c2cnn3C)c1,-18%,x,x,-18%,x,x
SMILES,VACV Venus inh,Pf growth 96h,HCV inhibitor,Vaccinia mCherry,Pf growth 48h,NS1 function inh
O=C(O)CNC(=O)CC1S/C(=N/N=C2/NC(=O)CS2)NC1=O (stereo not drawn),9%,23%,18%,i,u,3%
NS(=O)(=O)c1ccc(CCNC(=O)CSc2nc3ccsc3c(=O)n2CC(=O)O)cc1,-7%,1.2µM*,23%,-14%,-11%,-1%
CN(C)c1ccc(CNC(=O)C2CCN(C(=O)c3ccc(-n4ccc5ccccc54)s3)CC2)cc1,-28%,x,x,-20%,x,x
c1ccc(-c2nc3ccccn3c2NC2CCCC2)nc1,7%,19%,u,u,10µM*,-54%
O=C(CN1C(=O)NC2(CCCCCC2)C1=O)c1ccc2c(c1)OCCO2,1%,8.3µM*,u,-6%,105%,-7%
CCOC(=O)c1cccc(NC(=O)N2CC=C(c3c[nH]c4ccccc34)CC2)c1,-2%,x,x,-8%,x,x
CC1=NN(C(N)=S)C(=O)C1N=Nc1ccc(C)c(Br)c1 (stereo not drawn),x,1%,-2%,x,x,-51%
NS(=O)(=O)c1ccc(CNc2nc(-c3cccnc3)nc3ccccc23)cc1,-9%,u,-23%,-18%,u,u
COc1ccccc1NC(=O)CSc1nc2ccccc2c(=O)n1C,x,-25%,-5%,x,0%,-48%
Cc1ccc(N(CC(=O)Nc2ccc(Br)cc2)S(=O)(=O)c2cccs2)cc1,9%,x,x,-4%,x,x
Cc1cc(C)c(NC(=O)C2CCCN(S(=O)(=O)c3c(C)noc3/C=C/N(C)C)C2)c(C)c1 (stereo not drawn),x,13µM*,4%,x,u,14%
O=C(NC1(C(F)(F)F)C(=O)Nc2c1c(=O)[nH]c(=O)n2-c1ccc(F)cc1)c1ccccc1 (stereo not drawn),-7%,x,x,-4%,x,x
Cc1cc(C)nc(NC(=O)c2cc(-c3ccc4c(c3)OCO4)nc3ccccc23)c1,-4%,u,x,-9%,u,19%
Cn1c(CSc2nc3ccccc3n2C)nc2ccccc21,x,14%,9%,x,28%,-38%
Cc1[nH]n2c(=O)cc(C(C)(C)C)nc2c1-c1ccccc1,u,-6%,10µM*,10µM*,u,-10%
CC(C)(C)N1C(=O)c2ccc(C(=O)Nc3ccc(C(=O)O)cc3)cc2C1=O,x,9.3µM*,15%,x,-2%,7%
CC12CCC(=O)N1C(C(=O)NCCc1ccccc1)CS2 (stereo not drawn),x,u,11%,x,4%,-29%
COc1ccc(NC(=O)c2cc(-c3cc(Cl)ccc3OC)n[nH]2)cc1OC,u,x,x,-22%,x,x
CN(C)S(=O)(=O)c1ccc(N2CCCC2)c(C(=O)Nc2nc(-c3ccc(F)c(F)c3)cs2)c1,-3%,10µM*,-20%,-2%,u,18%

# High-throughput results: PubChem, National Center for Advancing Translational Sciences (NCATS)
